Entries with a potency or affinity are not part of this list. Active and inactive are the calls of the source.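 The calls were made as follows: active = fitted concentration giving half the maximal Nile Red retention below 100 µM; inactive = the rest.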
Target: Multidrug resistance protein CDR1 (Candida albicans) (UniProt P43071)
Experiment: Candida albicans Cdr1 pump inhibition curves – singleplex, Cherry Pick2 set, dose response (AID 623996)
Conditions: S. cerevisiae AD/CaCDR1, Nile Red efflux inhibition, flow cytometry; series mostly up to 100 µM

Sequence of Multidrug resistance protein CDR1 (Candida albicans) (P43071 whole entry, looked up): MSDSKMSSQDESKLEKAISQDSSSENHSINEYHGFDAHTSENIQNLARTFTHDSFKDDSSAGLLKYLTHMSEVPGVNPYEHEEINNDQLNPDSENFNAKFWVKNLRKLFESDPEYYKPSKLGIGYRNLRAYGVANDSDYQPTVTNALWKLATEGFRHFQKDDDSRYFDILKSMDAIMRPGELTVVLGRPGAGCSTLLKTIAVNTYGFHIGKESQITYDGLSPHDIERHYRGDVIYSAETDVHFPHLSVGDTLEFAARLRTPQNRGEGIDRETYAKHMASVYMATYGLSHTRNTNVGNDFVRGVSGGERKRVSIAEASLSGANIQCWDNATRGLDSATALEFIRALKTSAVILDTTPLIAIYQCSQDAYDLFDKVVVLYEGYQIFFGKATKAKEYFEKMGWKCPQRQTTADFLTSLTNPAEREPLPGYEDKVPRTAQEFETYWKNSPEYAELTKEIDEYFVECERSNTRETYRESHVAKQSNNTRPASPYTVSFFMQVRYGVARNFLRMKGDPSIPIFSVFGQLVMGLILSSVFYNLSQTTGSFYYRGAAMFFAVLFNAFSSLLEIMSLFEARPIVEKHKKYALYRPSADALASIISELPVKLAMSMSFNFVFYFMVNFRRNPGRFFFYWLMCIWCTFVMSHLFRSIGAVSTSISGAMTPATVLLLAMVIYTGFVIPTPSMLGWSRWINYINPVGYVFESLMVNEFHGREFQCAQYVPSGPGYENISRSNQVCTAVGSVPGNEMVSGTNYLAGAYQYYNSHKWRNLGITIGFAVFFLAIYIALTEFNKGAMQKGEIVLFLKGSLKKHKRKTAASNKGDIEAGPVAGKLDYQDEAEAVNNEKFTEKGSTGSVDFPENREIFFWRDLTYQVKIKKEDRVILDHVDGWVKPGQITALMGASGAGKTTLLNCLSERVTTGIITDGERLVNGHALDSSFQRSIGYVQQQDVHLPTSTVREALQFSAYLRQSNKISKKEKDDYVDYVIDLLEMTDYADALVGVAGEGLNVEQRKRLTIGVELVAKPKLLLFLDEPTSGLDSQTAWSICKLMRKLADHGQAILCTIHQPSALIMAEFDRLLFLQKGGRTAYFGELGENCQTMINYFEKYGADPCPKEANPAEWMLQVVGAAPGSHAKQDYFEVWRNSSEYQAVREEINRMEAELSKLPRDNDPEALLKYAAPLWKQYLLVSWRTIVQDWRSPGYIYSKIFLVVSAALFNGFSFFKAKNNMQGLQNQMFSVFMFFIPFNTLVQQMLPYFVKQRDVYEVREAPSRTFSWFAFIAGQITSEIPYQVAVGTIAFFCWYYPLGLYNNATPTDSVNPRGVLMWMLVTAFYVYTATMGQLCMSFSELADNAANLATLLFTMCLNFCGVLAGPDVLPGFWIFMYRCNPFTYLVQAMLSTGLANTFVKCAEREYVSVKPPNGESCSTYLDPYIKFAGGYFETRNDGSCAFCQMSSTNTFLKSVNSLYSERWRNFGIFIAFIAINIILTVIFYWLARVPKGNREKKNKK

outcome, inactive:
COc1ccc(C2CC(c3ccccc3)=NN2c2ccc(S(N)(=O)=O)cc2)cc1 (stereo not given)
COc1ccc(C2CC(c3ccccc3C(F)(F)F)=NN2c2ccc(S(N)(=O)=O)cc2)cc1 (stereo not given)
CC1CN(c2nc3ccccc3nc2C(C#N)C(=O)NCc2ccc3c(c2)OCO3)CC(C)O1 (stereo not given)
COc1ccc(-c2c[n+](CC(=O)N3c4ccccc4Sc4ccccc43)c3n2CCC3)cc1
O=C(/C=C/c1cccs1)N1CCC2(CC1)Oc1ccc(F)cc1C(=O)C21CC(c2ccccc2)=NO1 (stereo not given)
NS(=O)(=O)c1ccc(N2N=C(c3ccccc3)CC2c2cccc(Br)c2)cc1 (stereo not given)
NC1=NC[C@H](Cc2ccc(O)cc2)N1CCc1cc(C(F)(F)F)cc(C(F)(F)F)c1
O=C(Nc1ccccc1)C1=C[C@@H](c2ccc(Br)cc2)C[C@@H](OCCCCO)O1
COc1cc(OC)c2ccc(=O)oc2c1C(CCN1CCCC(C)C1)c1ccc(N(C)C)cc1 (stereo not given)
O=C(NCCc1ccc(Cl)cc1)C1CCC(CNc2nc(=S)[nH]c3ccccc23)CC1 (stereo not given)
CC(C)C(=O)N1CCN(c2ccccc2NC(=O)c2ccc3c(c2)OCCO3)CC1
CCCCCc1cc(=O)oc2c(C(CCN3CCCC(C)C3)c3ccc(N(C)C)cc3)c(OC)cc(OC)c12 (stereo not given)
O=C(C1CCC(CNc2nc(=S)[nH]c3ccccc23)CC1)N1CCN(c2ccc(F)cc2)CC1 (stereo not given)
CCCCN1Cc2cc(C(=O)c3cc(F)ccc3O)cnc2NC1=O
CCO[C@@H]1OC(C(=O)Nc2ccccc2)=C[C@H](c2ccc(Br)cc2)[C@H]1CCCO

Reference: PubChem BioAssay AID623996 (NMMLSC, 2012)
